The source of these data is PubChem BioAssay (NCATS).

The structures appear in SMILES notation. Values without a mark were called inactive. Results filed as inconclusive are left out. Calls of active or inactive are those of the source. Calls come from the whole dose curve; as a rule, active = well fitted curve in the direction sought with a large enough effect; inconclusive = small, poorly fitted or top-dose-only effect, or another doubt; inactive = no such curve, though single readings can be large; an effect the other way counts as inactive or inconclusive.

The target of one assay is Luciferin 4-monooxygenase (Photinus pyralis) (UniProt P08659). As to the kind of experiment: Primary firefly luciferase (FLuc) qHTS assay for identification of artifact compounds. (AID 1845220).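 For activity change, negative = inhibition: plate controls were DMSO vehicle for no effect and no enzyme for full effect.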 Note: nearly all actives have a fitted effect of over 60% in size. To be noted: purified firefly luciferase, luminescence, 5 min; series mostly up to 54.1 µM; activity change, negative = inhibition: at the top concentration. The method in brief:
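Compounds sat 15 min at room temperature with 10 uM luciferin and 10 uM ATP (pH 7.6 Tris acetate). Firefly luciferase (10 nM final) was then added, and luminescence was read 5 min later. Data normalized to no-enzyme and DMSO controls were Hill-fitted.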
(In qHTS, concentration-response curves come from the screen itself.)
As to `COC(=O)C1=CO[C@@H](O)[C@@H]2C(CO)=CC[C@H]12`, the “activity change, negative = inhibition” value is -6.31%.

As to `CC(C)N(CCC(=O)c1ccc2ccccc2c1)Cc1ccccc1`, the outcome was inactive.

Consider `N[C@@H](Cn1ccc(=O)c(O)c1)C(=O)O`, for which the activity change, negative = inhibition was -9.21% [at 6.45 µM].

Regarding `CN(C)c1cc2c(Nc3ccc4c(cnn4Cc4ccccc4)c3)ncnc2cn1`, the result was inactive.

Turning to `Cc1nn(-c2ccccc2)c(C)c1/C=N/N1CCN(Cc2ccccc2)CC1`, the result was inactive.

System in a further assay: not listed separately
In words: Primary fluorescence-based thiol-reactive (MSTI) qHTS assay for identification of artifact compounds. (AID 1845221).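 For activity change, negative = thiol reactive: thiol-reactive compounds lower the probe fluorescence signal.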 Note: nearly all actives have a fitted effect of over 65% in size. Note: potency is the fitted concentration of half-maximal effect. As to conditions: MSTI thiol-reactivity probe, 1 h; series mostly up to 53.8 µM; activity change, negative = thiol reactive: at the top concentration. The method in brief:
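MSTI probe at 4 uM final in 2% DMSO/PBS pH 7.4; compounds, 1 h at room temperature in dark. Fluorescence Ex/Em 525/598 nm, normalised to Acetyl-MSTI and MSTI, fitted to 4-parameter Hill.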
Consider `COC(=O)C1=CO[C@@H](O)[C@@H]2C(CO)=CC[C@H]12`, for which the Potency was 13.4 µM (active).

In the case of `CC(C)N(CCC(=O)c1ccc2ccccc2c1)Cc1ccccc1`, the “activity change, negative = thiol reactive” value was -18.5%.

Take `O=C1NC(=O)/C(=C/c2ccc3c(c2)OC(F)(F)O3)S1`: the “activity change, negative = thiol reactive” value was 99.1%.

For `COc1ccccc1N1CCN(CCN2C(=O)CC3(CCCC3)CC2=O)CC1`, the “activity change, negative = thiol reactive” value was -12.2%.

For `Cc1nn(-c2ccccc2)c(C)c1/C=N/N1CCN(Cc2ccccc2)CC1`, the “activity change, negative = thiol reactive” value was -11.8%.

The test system of another assay is Nanoluciferase (engineered Oplophorus gracilirostris luciferase). In words: Primary Nanoluciferase (NLuc) qHTS assay for identification of artifact compounds. (AID 1845222).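 Note: 0% = DMSO and -100% = no enzyme.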 To be noted: NLuc-conditioned medium, Nano-Glo luminescence, 5 min; series mostly up to 54.1 µM; activity, negative = inhibition: at the top concentration. The method in brief: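 Luminescence from secreted NLuc (filtered, 1:55-diluted S16 cell medium) read 5 min after Nano-Glo substrate; compounds preincubated 15 min, RT. Hill fits of inhibition normalized to DMSO and no-enzyme.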
On to `O=[N+]([O-])c1ccc(-c2nc(-c3ccc(F)cc3)c(-c3ccncc3)[nH]2)cc1`, for which the “activity, negative = inhibition” value is -0.0355%.

Take `CN(C)c1cc2c(Nc3ccc4c(cnn4Cc4ccccc4)c3)ncnc2cn1`: the “activity, negative = inhibition” value is -13.3%.

With `Cc1nn(-c2ccccc2)c(C)c1/C=N/N1CCN(Cc2ccccc2)CC1`, the “activity, negative = inhibition” value is -3.14%.

System in a further assay: not listed separately
In words: Primary redox qHTS assay for identification of artifact compounds. (AID 1845223).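 Note: 0% = DMSO and 100% = reference compound.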 To be noted: Amplex Red/HRP redox cycling with DTT, fluorescence; series mostly up to 53.8 µM; redox activity (% of DA3003): at the top concentration. The method in brief: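 Redox-cycling detection via DTT (250 uM final) oxidation coupled to Amplex Red (25 uM)/HRP (250 mU/mL) in HBSS. 15 min preincubation plus 30 min after DTT, room temperature. Ex/Em 525/598 nm; 4-parameter Hill fit against DMSO and 10 uM DA3003.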
On to `O=[N+]([O-])c1ccc(-c2nc(-c3ccc(F)cc3)c(-c3ccncc3)[nH]2)cc1`, for which the “redox activity (% of DA3003)” value is -1.52%.

Take `COC(=O)C1=CO[C@@H](O)[C@@H]2C(CO)=CC[C@H]12`: the “redox activity (% of DA3003)” value is 2.78%.

`Clc1ccc2c(c1)N=C(N1CCNCC1)c1ccccc1N2`: the “redox activity (% of DA3003)” value is -2.17%.

Consider `CC(C)N(CCC(=O)c1ccc2ccccc2c1)Cc1ccccc1`, for which the “redox activity (% of DA3003)” value was -1.82%.

Consider `Nc1ncnc2n[nH]c(Nc3ccc(F)cc3)c12`, for which the “redox activity (% of DA3003)” value was -3.3%.

For `O=C1NC(=O)/C(=C/c2ccc3c(c2)OC(F)(F)O3)S1`, the “redox activity (% of DA3003)” value was 1.66%.

Turning to `N[C@@H](Cn1ccc(=O)c(O)c1)C(=O)O`, the redox activity (% of DA3003) was -4.94% [at 6.41 µM].

With `COc1ccccc1N1CCN(CCN2C(=O)CC3(CCCC3)CC2=O)CC1`, the “redox activity (% of DA3003)” value was 19.6%.

For `Cc1nn(-c2ccccc2)c(C)c1/C=N/N1CCN(Cc2ccccc2)CC1`, the “redox activity (% of DA3003)” value was 9.14%.
